Source: PubChem
A selection: hits, their analogues and other compounds. The true share with any hit is near 6.5%.
VACV Venus inh = inhibitors of vaccinia virus (Venus reporter); Vaccinia virus Venus reporter expression, fluorescence; Potency, µM (top dose mostly 36.5 µM), for inactives: at the highest dose activity change, negative = inhibition, actives largely listed as inhibitors; 330,000 compounds, 0.46% hits; AID 720580; calls by dose curve; tested in A549 cells; also: potency is read from the fitted curve at half-maximal effect; nearly all actives have a fitted effect of over 30% in size
HCMV antiviral = human cytomegalovirus inhibition. HFF cells, HCMV-luciferase reporter, 72 h; stronger effect = lower value. activity change, negative = inhibition, % at 57.5 µM. 410,000 compounds, 4.5% hits; in the data active = activity change below about -60%; inconclusive = no clear call, values can overlap the other calls; inactive = above about -39%
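Screen run at 2 compound doses on HFFs infected with reporter HCMV, MOI 1 PFU/cell. Luciferase activity from cell lysates at 72 h post infection gave inhibition relative to buffer-only and Salinomycin wells.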
Marburg entry inh = blocks Marburg virus binding to or entry into cells; Marburg virus pseudotyped entry inhibition, cell reporter; Potency, µM (highest dose often 37.8 µM), for the others: at the top dose activity change, negative = inhibition, usual class: inhibitors; 300,000 compounds, 1.8% hits; calls by dose curve; tested in HEK293 cells; also: potency is read from the fitted curve at half-maximal effect
Vaccinia mCherry = vaccinia inhibition (mCherry reporter). Vaccinia virus mCherry reporter infection, fluorescence. Potency, µM (doses to about 36.5 µM), for inactives: at the top dose activity change, negative = inhibition, most hits filed as inhibitors. 310,000 compounds, 0.63% hits; calls by dose curve; tested in A549 cells; also: potency is read from the fitted curve at half-maximal effect; nearly all actives have a fitted effect of over 35% in size
LASV entry inh = blocks Lassa virus binding to or entry into cells. Lassa virus pseudotype entry inhibition, cell reporter. Potency, µM (doses to about 37.9 µM), inactives show top-dose activity change, negative = inhibition, most hits filed as inhibitors. 300,000 compounds, 1.2% hits. AID 540256; calls by dose curve; tested in HEK293 cells; also: potency is read from the fitted curve at half-maximal effect; nearly all actives have a fitted effect of over 50% in size
FMDV inh = foot and mouth disease virus antiviral activity. FMDV antiviral cell-based qHTS. Potency, µM (doses to about 57.9 µM), inactives show top-dose activity change, negative = inhibition, hits mostly inhibitors. 410,000 compounds, 1.2% hits. AID 1159524; calls by dose curve; tested in HEK293T cells; also: read-out not given here; potency is read from the fitted curve at half-maximal effect; nearly all actives have a fitted effect of over 45% in size
* = called active by the depositor; [ ] = remark or other dose. % is scaled to controls: 0 for no effect and ±100 for the full control effect.

Results for COc1ccc(-c2cc(C(=O)N3CCCCCC3)c3ccccc3n2)cc1 ?
VACV Venus inh: -23%; HCMV antiviral: -15; Marburg entry inh: -11%; Vaccinia mCherry: inconclusive; LASV entry inh: 17%; FMDV inh: 22%

Results for COc1ccc(C(=O)COC(=O)c2cc([N+](=O)[O-])ccc2N2CCOCC2)c(OC)c1 ?
VACV Venus inh: -13%; HCMV antiviral: 18; Marburg entry inh: 2.2µM*; Vaccinia mCherry: -19%; LASV entry inh: -11%; FMDV inh: -19%

What do the screens show for `O=C(COc1ccccc1)NC(NC(=S)Nc1ccccc1C(=O)O)C(Cl)(Cl)Cl` (stereo not given)?
VACV Venus inh: -3%; HCMV antiviral: -14; Marburg entry inh: inconclusive; Vaccinia mCherry: -6%; LASV entry inh: 2%; FMDV inh: 10%

Results for CCOC(=O)N1CCN(C(=O)C(=O)Nc2sc3c(c2C(N)=O)CC(C)(C)OC3)CC1 ?
HCMV antiviral: -14; FMDV inh: -16%

What do the screens show for `Cc1cc(C)n(-c2ccc(C(=O)N3CCc4c(cnc(C)c4CNC(=O)c4ccccc4F)C3)cc2)n1`?
VACV Venus inh: -6%; Vaccinia mCherry: -14%; FMDV inh: -11%

Results for N#C[C@@H](c1ccccc1)C1CCN(C(=O)c2ccco2)CC1 ?
HCMV antiviral: 9

Results for Cc1ccc(-c2csc3ncnc(NS(=O)(=O)c4ccc(Cl)cc4)c23)cc1 ?
VACV Venus inh: -23%; HCMV antiviral: inconclusive; Marburg entry inh: -2%; Vaccinia mCherry: -15%; LASV entry inh: inconclusive; FMDV inh: -5%

What do the screens show for `CC1CCc2[nH]c3ccc(C(=O)N(C)CC(=O)Nc4ccccc4Br)cc3c2C1` (stereo not given)?
VACV Venus inh: -26%; HCMV antiviral: -15; Marburg entry inh: inconclusive; Vaccinia mCherry: inconclusive; LASV entry inh: inconclusive; FMDV inh: inconclusive

Results for COc1cc2nc(N3CCCCC3)nc(NC3CC3)c2cc1OC ?
VACV Venus inh: -20%; Vaccinia mCherry: -4%

What do the screens show for `COc1cccc(CNC(=O)CCNC(=O)C2CCN(S(=O)(=O)c3ccccc3)CC2)c1`?
HCMV antiviral: -20; FMDV inh: -14%

What do the screens show for `CCCC(=O)N1CCN(c2ccc(NC(=O)c3cc4ccccc4o3)cc2)CC1`?
VACV Venus inh: -16%; HCMV antiviral: -7; Marburg entry inh: inconclusive; LASV entry inh: -18%; FMDV inh: 25µM*

What do the screens show for `COc1cc2[nH]c3c(N4CCN(c5ccc(Cl)cc5)CC4)ncnc3c2cc1OC`?
VACV Venus inh: inconclusive; HCMV antiviral: inconclusive; Marburg entry inh: inconclusive; Vaccinia mCherry: -13%; LASV entry inh: 1%; FMDV inh: -22%

Results for C[C@H]1CN([C@@H](C)CO)C(=O)Cc2cc(NS(=O)(=O)c3cn(C)cn3)ccc2O[C@@H]1CN(C)C(=O)Nc1ccc(F)cc1 ?
VACV Venus inh: -2%; HCMV antiviral: 10; Vaccinia mCherry: inactive; FMDV inh: -22%

How did Cc1n[nH]c(=O)c2c(NC(=O)CSc3nnnn3-c3ccc(O)cc3)oc(C)c12 do in these assays?
VACV Venus inh: -6%; HCMV antiviral: -67*; Marburg entry inh: inconclusive; Vaccinia mCherry: inactive; LASV entry inh: 16%; FMDV inh: -7%

What do the screens show for `CCCCc1ccccc1NC(=S)NC1CCCC1`?
VACV Venus inh: 4%; HCMV antiviral: -66*; Marburg entry inh: -15%[46.1 µM]; Vaccinia mCherry: inactive; LASV entry inh: inconclusive; FMDV inh: 7%

What do the screens show for `Cn1c(/C=N/Nc2nc3ccccc3[nH]2)nc2ccccc21`?
VACV Venus inh: -11%; HCMV antiviral: -83*; Marburg entry inh: inconclusive; Vaccinia mCherry: inconclusive; LASV entry inh: inconclusive; FMDV inh: -23%

How did Cc1ccccc1-[n+]1c(-c2ccccc2)cc(-c2ccccc2)cc1-c1ccccc1 do in these assays?
VACV Venus inh: inconclusive; HCMV antiviral: -96*; Vaccinia mCherry: -2%; FMDV inh: 10µM*

What do the screens show for `COc1ccccc1N1CCN(c2nc(C)nc3c2oc2ccccc23)CC1`?
HCMV antiviral: -82*; Marburg entry inh: inconclusive; LASV entry inh: inconclusive; FMDV inh: 28µM*

What do the screens show for `Cc1cc(C(=O)Nn2c(-c3ccc(Br)cc3)nc3ccccc3c2=O)ccc1[N+](=O)[O-]`?
VACV Venus inh: -22%; HCMV antiviral: -75*; Marburg entry inh: inconclusive; Vaccinia mCherry: inactive; LASV entry inh: -9%[46.1 µM]; FMDV inh: inconclusive

How did Cc1nc2ccccc2c2oc(C(=O)NCCCN3CCCC3=O)cc12 do in these assays?
HCMV antiviral: -14; Marburg entry inh: -17%; LASV entry inh: -13%; FMDV inh: -22%

Results for Cc1ccc(N(CC(O)Cn2c3ccccc3c3ccccc32)S(=O)(=O)c2ccc(F)cc2)cc1 (stereo not given) ?
VACV Venus inh: -3%[7.34 µM]; HCMV antiviral: -92*; Marburg entry inh: inconclusive; Vaccinia mCherry: -1%[7.34 µM]; LASV entry inh: -19%[46.1 µM]; FMDV inh: inconclusive

Results for NNc1ncnc2scc(-c3ccc(Cl)cc3)c12 ?
VACV Venus inh: -28%; HCMV antiviral: -99*; Marburg entry inh: -25%; Vaccinia mCherry: inconclusive; LASV entry inh: -3%; FMDV inh: inconclusive

How did COc1ccc(N(CC(O)Cn2c3ccccc3c3ccccc32)S(=O)(=O)c2ccccc2)cc1 (stereo not given) do in these assays?
VACV Venus inh: inconclusive; HCMV antiviral: -78*; Marburg entry inh: inconclusive; LASV entry inh: -4%; FMDV inh: inconclusive

What do the screens show for `CCN1CCN(c2ccc(S(=O)(=O)N3CCCCC3)cc2NC(=O)/C=C/c2ccc([N+](=O)[O-])cc2)CC1`?
VACV Venus inh: -13%; HCMV antiviral: -19; Marburg entry inh: inconclusive; Vaccinia mCherry: inconclusive; LASV entry inh: -15%; FMDV inh: inconclusive

What do the screens show for `CCCCCCCCCCCCCCCCCCN(CCCCCCCCCCCCCCCCCC)c1ccc(C=O)cc1`?
VACV Venus inh: -10%; Vaccinia mCherry: -14%

How did O=C(O)c1ccc(NCc2ccncc2)cc1 do in these assays?
HCMV antiviral: -19; Marburg entry inh: 8%; LASV entry inh: 26%; FMDV inh: -14%

Results for O=C(COc1ccccc1Cl)Nc1ccc2nc(SCC(=O)N3CCOCC3)sc2c1 ?
VACV Venus inh: -14%; HCMV antiviral: -35; Marburg entry inh: inconclusive; Vaccinia mCherry: -12%; LASV entry inh: 3%[46.1 µM]; FMDV inh: inconclusive

Results for On1onc2c3cc(-c4ccccc4)nc3ccc21 ?
VACV Venus inh: inconclusive; HCMV antiviral: -108*; Marburg entry inh: inconclusive; Vaccinia mCherry: 3.2µM*; LASV entry inh: inconclusive; FMDV inh: 24%

How did FC(F)(F)c1cccc(NC(=S)NCc2ccc(Cl)cc2)c1 do in these assays?
VACV Venus inh: inconclusive; HCMV antiviral: -90*; Marburg entry inh: inconclusive; Vaccinia mCherry: -8%; LASV entry inh: -17%; FMDV inh: -27%
